Results as given in PubChem BioAssay AID1259421 (Broad Institute, 2018).
Where “and” joins values, the source holds several entries; their conditions need not be identical. Equal values may be shown once. Hit rate of the full screen: of about 6,400 compounds, about 610 (9.5%) were called active. No stated cut-off is given here; in the data, active means activity change below about -70%; inconclusive means no clear call, values can overlap the other calls; inactive means above that. The entries come from a sample that favours actives as a whole. A structure can be active in one record and inactive in another. *1 amine or outer side, *2 acyl side, *3 side chain or, on linkers, in order; H or OH if unused. Where a SMILES comes first, the peptide text is derived from it. Bridges are numbered along the chain shown (N, C = ends). Roman numbers before positions name the chains, in order. [ ]: non-standard residue; d: D form. The star is where a group is joined. Actinocin(9to1) = Cc1c2oc3c(C)ccc(C(=O)[*:1])c3nc-2c(C(=O)[*:2])c(N)c1=O; NMeV = CN[CH](C(=O)O)C(C)C; Cbz = O=C(OCc1ccccc1)*; Sar = CNCC(=O)O

Assay: T. gondii ME49Luc in HeLa cells, luciferase assay, 72 h, no IFN-y (AID 1259421)
Conditions: stronger effect = lower value, concentration not given here

| Compound | activity change, negative = inhibition |
| --- | --- |
| CC12C(=O)OC(=O)C1(C)C1CCC2O1 (stereo not drawn) | -87.3% (active) |
| CCCOc1ccc(S(=O)(=O)N2CCN(CCO)CC2)cc1-c1nc2c(CCC)cn(CC)c2c(=O)[nH]1 | 0.0881% (inactive) |
| CC(=O)OC1C(=O)C2(C)C(O)CC3OCC3(OC(C)=O)C2C(OC(=O)c2ccccc2)C2(O)CC(OC(=O)C(O)C(NC(=O)c3ccccc3)c3ccccc3)C(C)=C1C2(C)C (stereo not drawn) | -87.7% (active) |
| COc1cc(C)c2c(c1C=O)Oc1c(c(C)c(O)c3c1C(O)OC3=O)OC2=O (stereo not drawn) | -5.42% (inactive) |
| CC(C)C[C@@H](C=O)NC(=O)[C@H](CC(C)C)NC(=O)[C@H](CC(C)C)NC(=O)OCc1ccccc1 (Cbz-Leu-Leu-Leu-aldehyde) | -62.8% (inactive) and -91.5% (active) |
| O=C(/C=C/c1ccccc1)c1ccc(O)cc1O | 65.1% (inactive) |
| CC(C)C[C@H](N[C@@H](Cc1cncn1Cc1cc(Cl)cc(Cl)c1)C(=O)O)C(=O)O | 6.67% (inactive) |
| NS(=O)(=O)c1cc2c(cc1Cl)NC(C1CC3C=CC1C3)NS2(=O)=O (stereo not drawn) | -95.9% (active) |
| Cc1ccc(/C=C2\CNC/C(=C\c3ccc(C)cc3)C2=O)cc1 | -83.2% (active) |
| CC(C)n1nc(-c2cc3cc(O)ccc3[nH]2)c2c(N)ncnc21 | -50.4% (inactive) |
| CC(C)(C)Sc1c(CC(C)(C)C(=O)O)n(Cc2ccc(Cl)cc2)c2ccc(OCc3ccc4ccccc4n3)cc12 | 12.6% (inactive) |
| Cc1c2oc3c(C)ccc(C(=O)OC(C)C4NC(=O)C(C(C)C)N(C)C(=O)CN(C)C(=O)C5CCCN5C(=O)C(C(C)C)NC4=O)c3nc-2c(C(=O)OC(C)C2NC(=O)C(C(C)C)N(C)C(=O)CN(C)C(=O)C3CCCN3C(=O)C(C(C)C)NC2=O)c(N)c1=O (stereo not drawn) (I: cyclo([Sar][NMeV]TVP) / II: cyclo([Sar][NMeV]TVP); linker I:3-II:3 via Actinocin(9to1); configuration not given here) | -87.1% (active) |
| C#C[C@]1(OC(C)=O)CCC2C3CCC4=CC(=O)CC[C@@H]4C3CC[C@@]21C (stereo partly drawn) | -79.9% (active) and -90.3% (active) |
| CCCC1OC2CC3C4CCC5=CC(=O)C=CC5(C)C4C(O)CC3(C)C2(C(=O)CO)O1 (stereo not drawn) | -4.58% (inactive) |
| C[C@@H]1O[C@@H](OC[C@H]2OC(Oc3c(-c4ccc(OCCO)c(OCCO)c4)oc4cc(OCCO)cc(O)c4c3=O)[C@H](O)[C@@H](O)[C@@H]2O)[C@H](O)[C@H](O)[C@H]1O (stereo partly drawn) | 0.547% (inactive) |
| O=C(O)/C=C1\CCCc2ccccc2C1O (stereo not drawn) | 14% (inactive) and 4.55% (inactive) |
| OC(CCl)CN1CC[N+]2(CC1)CC[N+]1(CCN(CC(O)CCl)CC1)CC2 (stereo not drawn) | 9.78% (inactive) |
| CC(C)C(=O)Nc1ccc([N+](=O)[O-])c(C(F)(F)F)c1 | 12.9% (inactive) |
| COc1ccc(CNc2nc(N3CCC[C@H]3CO)ncc2C(=O)NCc2ncccn2)cc1Cl | -6.59% (inactive) |
| COc1cc(SC)ccc1-c1nc2ccncc2[nH]1 | -3.26% (inactive) |

| Compound | activity change, negative = inhibition |
| --- | --- |
| Cc1c2oc3c(C)ccc(C(=O)N[C@@H]4C(=O)N[C@H](C(C)C)C(=O)N5CCC[C@H]5C(=O)N(C)CC(=O)N(C)[C@@H](C(C)C)C(=O)O[C@@H]4C)c3nc-2c(C(=O)N[C@@H]2C(=O)N[C@H](C(C)C)C(=O)N3CCC[C@H]3C(=O)N(C)CC(=O)N(C)[C@@H](C(C)C)C(=O)O[C@@H]2C)c(N)c1=O (I: T[dV]P[Sar][NMeV] / II: T[dV]P[Sar][NMeV]; ester I:1-I:C, II:1-II:C; linker I:N-II:N via Actinocin(9to1)) | -88.5% (active) |
| N#C/C(=C(/N)Sc1ccc(N)cc1)c1ccccc1C(F)(F)F | 7.26% (inactive) |
| Cc1cc(Nc2nc(N[C@@H](C)c3ncc(F)cn3)ncc2Cl)n[nH]1 | 2.85% (inactive) |
| CC(=O)O[C@]1(C(C)=O)CC[C@H]2[C@@H]3C=C(C)C4=CC(=O)CC[C@@H]4[C@H]3CC[C@@]21C | 8.45% (inactive) |
| CCN(CC)C(=O)c1cccc(C)c1 | 17.6% (inactive) and -3.28% (inactive) |
| CC[C@@H](C(=O)O)C1CC[C@H](C)C([C@@H](C)[C@H](O)[C@H](C)C(=O)[C@H](CC)C2O[C@]3(C=C[C@@H](O)[C@]4(CC[C@@](C)(C5CC[C@](O)(CC)[C@H](C)O5)O4)O3)[C@H](C)C[C@@H]2C)O1 (stereo partly drawn) | -72.7% (active) and -80.8% (active) |
| CC(C)(C)NCC(O)COc1cccc2c1C[C@H](O)[C@H](O)C2 (stereo partly drawn) | 4.27% (inactive) |
| CS(=O)(=O)c1cccc(CNc2nc(Nc3ccc4c(c3)CCC(=O)N4)ncc2C(F)(F)F)c1 | -29.4% (inactive) |
| CN1CCc2cc3c(cc2C(=O)Cc2ccc4c(c2C1)OCO4)OCO3 | 7.67% (inactive) |
| Nc1nc(-c2ccccc2)c(Br)c(=O)[nH]1 | 3.15% (inactive) |
| Cc1ccc(NC(=O)c2ccc(CN3CCN(C)CC3)cc2)cc1Nc1nccc(-c2cccnc2)n1 | 3.71% (inactive) and 10.8% (inactive) and -1.32% (inactive) |
| CN(C)CCC1(c2ccc(Cl)cc2)Cc2ccccc2C(=O)O1 (stereo not drawn) | 24.4% (inactive) and 4.82% (inactive) |
| CC1(C)O[C@@H]2CC3C4C[C@H](F)C5=CC(=O)C=C[C@]5(C)[C@@]4(F)[C@@H](O)C[C@]3(C)[C@]2(C(=O)CO)O1 (stereo partly drawn) | -11.6% (inactive) |
| CN1CCCC1c1cccnc1 (stereo not drawn) | 24.1% (inactive) |
| C1CCC2(CC1)CCNCC2 | -1.4% (inactive) |
| CC[C@H](CC#N)OC(=O)N[C@@H](C)c1cccc(NC(=O)Nc2ccc(-c3cnco3)c(OC)c2)c1 | -82% (active) |
| C=CC(=O)NCc1ccccc1 | 10.8% (inactive) |
| COc1cccc(OC)c1-c1ccc(C[C@H](NC(=O)c2c(Cl)cccc2Cl)C(=O)O)cc1 | 4.91% (inactive) |
| CC[C@@H](Nc1c(Nc2cccc(C(=O)N(C)C)c2O)c(=O)c1=O)c1ccc(C)o1 | -16.5% (inactive) |
| CC(=O)NC1[C@@H](O)OC(CO)[C@@H](O)[C@H]1O (stereo partly drawn) | 16% (inactive) |

| Compound | activity change, negative = inhibition |
| --- | --- |
| C[N+](C)(CCOc1ccccc1)Cc1ccccc1 | 13.6% (inactive) |
| CC1(C)CC[C@]2(C(=O)O)CC[C@]3(C)C(=CC[C@@H]4[C@@]5(C)CC[C@H](O)C(C)(C)[C@@H]5CC[C@]43C)[C@@H]2C1 | -38.2% (inactive) and 16.6% (inactive) |
| CC(=O)c1cnc2ccc(-c3cc(Cl)c(O)c(Cl)c3)nc2c1NC1CCC(CN(C)C)CC1 (stereo not drawn) | -87.5% (active) |
| CC(O)C1C(=O)N2C(C(=O)O)=C(C3CCCO3)SC12 (stereo not drawn) | 5.92% (inactive) |
| COc1cccc2c1C(=O)c1c(O)c3c(c(O)c1C2=O)C[C@@](O)(C(C)=O)C[C@@H]3O[C@H]1C[C@H](N)[C@H](O)[C@H](C)O1 | -66.8% (inactive) and -6.1% (inactive) and -91.6% (active) |
| CCCC(CCC)C(=O)Nc1ccn([C@@H]2O[C@H](CO)[C@@H](O)C2(F)F)c(=O)n1 | -1.71% (inactive) |
| COC(=O)C[C@H]1C(C)(C)[C@@H](O)[C@@H]2CC3=C4CC(O)O[C@@H](c5ccoc5)[C@]4(C)CCC3[C@@]1(C)C2=O (stereo partly drawn) | -4.18% (inactive) |
| C#C[C@]1(O)CC[C@H]2[C@@H]3CCc4cc(OC)ccc4[C@H]3CC[C@@]21C | 9.24% (inactive) |
| COc1c(-c2coc3cc4c(cc3c2=O)CC(OC(C)=O)C(C)(C)O4)ccc2c1C=CC(C)(C)O2 (stereo not drawn) | -72.4% (active) |
| N#C/C(=C/c1ccc(O)c(O)c1)C(=O)Nc1ccccc1 | 11.3% (inactive) |
| CC(Cc1ccc(O)c(O)c1)C(C)Cc1ccc(O)c(O)c1 (stereo not drawn) | 5.71% (inactive) |
| CCCCCCCCCCCCCC[C@@H](O)[C@@H](O)[C@@H](N)CO | 24.8% (inactive) |
| CCN(CCO)CCCOc1ccc2c(Nc3cc(CC(=O)Nc4cccc(F)c4)[nH]n3)ncnc2c1 | 18.9% (inactive) |
| CC(=O)O[C@]1(C(C)=O)CCC2C3C=C(C)C4=CC(=O)CCC4(C)C3CCC21C (stereo partly drawn) | 4.78% (inactive) and -4.91% (inactive) |
| NCC[C@@H](O)C(=O)N[C@@H]1C[C@H](N)[C@@H](O[C@H]2O[C@H](CN)[C@@H](O)[C@H](O)[C@H]2O)[C@H](O)[C@H]1O[C@H]1O[C@H](CO)[C@@H](O)[C@H](N)C1O (stereo partly drawn) | 22.8% (inactive) |
| Oc1ccc2c(c1)OCC1(O)Cc3cc(O)c(O)cc3C21 (stereo not drawn) | -0.693% (inactive) |
| S=c1nc[nH]c2[nH]ncc12 | -6.21% (inactive) |
| CC(C)CCN1c2nc(Nc3cc(F)c(O)c(F)c3)ncc2N(C)C(=O)C1C (stereo not drawn) | -84.4% (active) |
